Screening data (PubChem)
Integrin act MD – integrin-mediated muscular dystrophy alleviation activation; alpha7betagal myoblasts, beta-gal FDG fluorescence, 48 h; 350,000 compounds, 0.064% hits; Potency, µM (titrated, usually from 38.3 µM), hits mostly activators; further: nearly all actives have a fitted effect of over 60% in size
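alpha7betagal+/- myoblasts (passage 13, 250/well) treated 48 h at 37C with compounds at 1:260 dilution of DMSO stock. Lysed, then beta-galactosidase activity read as FDG fluorescence (ex 480/em 540) after 30 min, with pre-read for autofluorescence.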
A-T KAP1 phos – potential ataxia-telangiectasia treatment; F2112 A-T fibroblasts, KAP-1 phosphorylation AlphaLISA; neocarzinostatin DNA damage 30 min before lysis; Potency, µM (titrated, usually from 57.5 µM), usual class: activators; 320,000 compounds, 0.19% hits; further: nearly all actives have a fitted effect of over 45% in size
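ATM-like activity read as KAP-1 phosphorylation via AlphaLISA donor/acceptor antibody pairs after lysis and 6 hr at 25C. Cells were ATM-null patient fibroblasts (F2112, hTERT), dosed 60 min, then exposed to the DSB inducer NCS for 30 min.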
SW480 rereplic – inducers of DNA re-replication in SW480 colon cancer cells. Potency, µM (highest dose often 46.1 µM), actives largely listed as activators. SW480 DNA re-replication, Hoechst DNA content imaging, 48 h. AID 624297. 340,000 compounds, 1.8% hits; further: nearly all actives have a fitted effect of over 55% in size
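Quantitative HTS format with DMSO vehicle controls; 48 hr drug incubation at 37 C, then 40 min Hoechst staining and scanning imager measurement at 405 nm excitation.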
Mito fusion act – blocks mitochondrial division or promotes mitochondrial fusion; S. cerevisiae fusion-defective mutant growth rescue, CellTiterGlo 48 h; Potency, µM (highest dose often 46.1 µM), most hits filed as activators; 320,000 compounds, 0.23% hits; further: nearly all actives have a fitted effect of over 45% in size
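Compounds are tested for their ability to restore growth of mitochondrial fusion-defective yeast strains at non-permissive 37C in YPEG medium over 48 hours. Viability is quantified by luciferase luminescence.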
MCF10A rerep – inducers of DNA re-replication in MCF 10A breast cells | MCF 10A DNA re-replication, Hoechst nuclear intensity, 48 h | Potency, µM (titrated, usually from 46.1 µM), most hits filed as activators | 350,000 compounds, 2.9% hits; further: nearly all actives have a fitted effect of over 50% in size
Of the large screens only hits and unclear results are named; the others gave an inactive call. A selection: hits, their analogues and other compounds. The true share with any hit is near 4.2%. The call rests on the fitted dose curve; in most records, active means well fitted activation curve with a large enough effect; inconclusive means small, poorly fitted or top-dose-only effect; inactive means no such curve, though single readings can be large or run the other way.

CCCC12CN(C(=O)c3ccc([N+](=O)[O-])cc3)CC(C)(CN(C(=O)c3ccc([N+](=O)[O-])cc3)C1)C2=O	none
COCCNC(=O)CC(=O)N/N=C/c1cccc(C(=O)OC)c1	none
Cc1ccc(NC(=O)CSc2nc3c(cc2C#N)C(=O)CCC3)cc1S(=O)(=O)N(C)C	MCF10A rerep inconclusive
CC(C)CC(=O)Nc1nnc(S(=O)(=O)N2CCCCCC2)s1	none
Cc1nc(SCC(=O)NCC2CCCO2)c2c3c(sc2n1)CCC3 (stereo not drawn)	none
CCOC(=O)c1c(CC(C)C)csc1/N=C/C1C(=O)CCCC1=O	SW480 rereplic 16µM, MCF10A rerep inconclusive
CN1CCN(C(=O)CCCOc2cc(=O)n(C)c3ccccc23)CC1	none
CCOC(=O)c1cccc(NC(=O)CSc2nncn2-c2ccccn2)c1	none
Clc1nc(NCc2ccco2)nc(N2CCCCC2)n1	SW480 rereplic 4.6µM, MCF10A rerep inconclusive
Cc1cc(C)n(-c2nc3c(c(=O)[nH]c(=O)n3C)n2C(C)C)n1	none
Cc1ccc(NC(=O)c2ccc(OC(=O)c3ccco3)cc2)cc1	SW480 rereplic inconclusive, MCF10A rerep 21µM
O=C(Nc1ccccc1F)c1coc(=O)c(Br)c1	SW480 rereplic inconclusive, MCF10A rerep inconclusive
O=C(Nc1ccc(Cl)cc1N1CCOCC1)C1CCCO1 (stereo not drawn)	none
Cc1nn(Cc2ccccc2)c(C)c1NC(=O)c1cc(-c2ccc3c(c2)OCO3)on1	MCF10A rerep 9.2µM
COc1ccc(NC(=O)C2CCCN(S(=O)(=O)c3c(C)[nH]c(=O)[nH]c3=O)C2)cc1OC (stereo not drawn)	none
CCCn1nc(C(=O)N2CC(=O)Nc3ccccc32)c2ccccc2c1=O	SW480 rereplic 15µM, MCF10A rerep 15µM
COc1ccc(N(CC(=O)NCc2ccc3c(c2)OCO3)C(=O)CCC(=O)Nc2ccccn2)cc1	MCF10A rerep inconclusive
O=C(COC(=O)c1ccc(S(=O)(=O)N2CCCC2)cc1)NCc1ccco1	none
CC(C)C(=O)N1CCN(c2ccc(NC(=O)COc3ccccc3[N+](=O)[O-])cc2)CC1	MCF10A rerep 21µM
CCN(CC)C(=O)Oc1ccc2c(=O)c(-c3ccc(OC)cc3)coc2c1	SW480 rereplic inconclusive, MCF10A rerep 13µM
Cc1ccc(NC(=O)Cn2c(O)c(N=NS(=O)(=O)c3ccc(C)cc3)c3ccccc32)cc1	SW480 rereplic inconclusive, MCF10A rerep 21µM
O=C(NCCCN1CCOCC1)/C(=C/c1ccco1)NC(=O)c1ccccc1	none
COc1cc(C2c3cc4c(cc3OC(NCc3ccccc3)C2C)OCO4)cc(OC)c1OC (stereo not drawn)	SW480 rereplic 4.6µM, MCF10A rerep 1.6µM (no result: A-T KAP1 phos, Mito fusion act)
Cc1ccc2c(c1)[C@H]1[C@H](CO2)[C@H](c2ccccc2)[C@]2(C)C(=O)Nc3ccc(F)cc3C(=O)N12	SW480 rereplic 5.8µM, MCF10A rerep 3.3µM (no result: A-T KAP1 phos, Mito fusion act)
Cc1nc([N+](=O)[O-])c(Br)n1CC(=O)c1ccc2ccccc2c1	SW480 rereplic inconclusive, MCF10A rerep 0.65µM
CC(C)C[C@H](NC(=O)OC(C)(C)C)c1nnc(SCc2ccccc2)o1	SW480 rereplic 2.6µM
c1ccc(-c2cn3nc(-c4ccccc4)c(-c4ccccc4)nc3n2)cc1	SW480 rereplic 9.2µM, MCF10A rerep 7.3µM
c1ccc(-c2nc(-c3nccc4ccccc34)oc2-c2ccccc2)cc1	SW480 rereplic 7.31µM, MCF10A rerep inconclusive
COc1ccc(S(=O)(=O)N(C)C[C@@H]2OCc3cnnn3CCCC(=O)N([C@@H](C)CO)C[C@H]2C)cc1	none (no result: A-T KAP1 phos, SW480 rereplic, Mito fusion act, MCF10A rerep)
O=C1/C(=C\c2ccc(O)cc2)SC(=S)N1Cc1ccccc1	SW480 rereplic inconclusive
Cc1ccc(S(=O)(=O)NC(=O)NC(C)Cc2ccccc2)cc1 (stereo not drawn)	none
COc1cc(C2NC(=O)NC(c3ccccc3)=C2C(C)=O)c(Cl)cc1OCC(=O)O (stereo not drawn)	SW480 rereplic 4.11µM
CN(C)/C=C/C(=O)c1ccc(F)cc1	MCF10A rerep 18µM
CCOc1cc(C(=O)Nc2ncn[nH]2)cc(OCC)c1OCC	none
Cc1cccc(Cn2c(=O)n(CCCC(=O)NCc3ccco3)c(=O)c3ccccc32)c1	SW480 rereplic 20.6µM, MCF10A rerep inconclusive
CC(O)CNc1nc2sc3c(c2c(=O)n1CCc1ccccc1)CCCCC3 (stereo not drawn)	SW480 rereplic inconclusive, Mito fusion act 20µM, MCF10A rerep inconclusive
COc1ccc(NC(=O)[C@H](Cc2c[nH]c3ccccc23)NC(=O)[C@@H]2Cc3ccccc3CN2)cc1	SW480 rereplic inconclusive, MCF10A rerep 15µM
O=C(Nc1cccc(C(F)(F)F)c1)c1cccnc1N1CCOCC1	SW480 rereplic 0.73µM
CCCC(=O)NC1=C(Cl)C(=O)c2ccccc2C1=O	SW480 rereplic 6.5µM, MCF10A rerep inconclusive (no result: A-T KAP1 phos, Mito fusion act)
Cc1cccc(NC(=O)CSc2cc(C)c(C#N)c3nc4ccccc4n23)c1	SW480 rereplic 2.9µM
COc1ccc(C(=O)/C=C\c2ccc(NC(=O)c3cccs3)cc2)cc1	SW480 rereplic 18µM, MCF10A rerep inconclusive
COCCCNC(=O)/C(C#N)=C/c1c(N2CCN(c3ccccc3)CC2)nc2ccccn2c1=O	SW480 rereplic 9.2µM, Mito fusion act inconclusive, MCF10A rerep 20.6µM
COc1ccc(C2=NN(C(=O)c3ccco3)C(c3cccs3)C2)cc1OC (stereo not drawn)	none (no result: A-T KAP1 phos, SW480 rereplic, Mito fusion act, MCF10A rerep)
COc1ccccc1C(=O)NCCC(=O)N1CC(=O)Nc2ccccc21	none
Cc1cc(C(=O)N/N=C/c2cc(Br)ccc2OC(=O)c2ccccc2Cl)n[nH]1	SW480 rereplic 7.3µM, MCF10A rerep inconclusive
CC1=C2C3OC(=O)C(C)C3CCC2(C)C=C(Br)C1=O (stereo not drawn)	none (no result: A-T KAP1 phos, SW480 rereplic, Mito fusion act, MCF10A rerep)
O=C(NCc1cccnc1)c1cccc(NS(=O)(=O)c2ccc(Br)cc2)c1	SW480 rereplic 9.2µM, MCF10A rerep 0.65µM
CN(C1CCCCC1)S(=O)(=O)c1ccc(NC(=O)c2ccc(Br)o2)cc1	Mito fusion act 11µM, MCF10A rerep inconclusive
CCOC(=O)/C(=N/Nc1ccc(Br)cc1)N1CC(C)OC(C)C1 (stereo not drawn)	MCF10A rerep inconclusive (no result: A-T KAP1 phos, Mito fusion act)
COc1cc(OC)c(OC)cc1CNC(=O)c1ccc(COc2ccccc2)cc1	none
COc1cc2c(c(OC)c1OC)-c1ccc(NCc3ccccc3)c(=O)cc1C(NC(C)=O)CC2 (stereo not drawn)	none (no result: A-T KAP1 phos, SW480 rereplic, Mito fusion act, MCF10A rerep)
O=C(N/N=C/c1cn(-c2cccs2)nc1-c1ccccc1)c1ccccc1O	SW480 rereplic inconclusive, MCF10A rerep 15µM (no result: A-T KAP1 phos)
CCC(CO)Oc1cc(NCc2cc(C)cc(C)c2)c2ncn(C(C)C)c2c1 (stereo not drawn)	none (no result: Mito fusion act)
CCOC(=O)Cn1nc(C)c(NC(=O)CCc2ccc(OC)cc2)c1C	none
O=C(Cc1ccccc1[N+](=O)[O-])NCC1(c2cccc3c2OCO3)OCCO1	none (no result: A-T KAP1 phos, Mito fusion act)
O=C1NC(=O)C2(CCC(C3CCCCC3)CC2)N1 (stereo not drawn)	none (no result: A-T KAP1 phos, Mito fusion act)
Cc1ccc2c(c1)[C@H]1[C@H](CO2)[C@H](c2ccccc2)[C@]2(C)C(=O)Nc3cc(F)c(F)cc3C(=O)N12	SW480 rereplic 23µM, MCF10A rerep 5.2µM (no result: Mito fusion act)
Cc1cc(OCc2cc(C(=O)N3CCN(CC4CC4)CC3)no2)cc(C)c1Cl	SW480 rereplic inconclusive
C=CCNC(=O)/C(C#N)=C/c1ccccc1OCc1ccc(C(=O)OC)cc1	MCF10A rerep 4.6µM
Cc1cc(/C=C2\SC(=S)NC2=O)c(C)n1-c1ccc(O)cc1	MCF10A rerep inconclusive
O=S(=O)(NC1CC1)c1ccc(Br)cc1N1CCC[C@H]1CO	none (no result: A-T KAP1 phos, Mito fusion act)
